Measured values taken from ChEMBL document CHEMBL3988442, “University of Dundee, Small-Polar-MMV Screening Library” (2021).
Out of some 48,000 compounds screened, about 13,000 (27%) showed an effect of 50% or more. This is one part of the list.

System: Wolbachia pipientis
Assay: Anti-Wolbachia Cell-Based Screen
Type: functional
Parameters: scale not given: in the data most compounds retested in dose-response had high values
Settings: 5 µM

Row | Structure (SMILES) | Percent Effect
1 | CC1CCN(C(=O)c2ccn(COc3ccc(F)cc3)n2)CC1 | 3.69%
2 | COc1c(Cl)cc(C(=O)NCc2n[nH]c(C)n2)cc1Cl | 1.914%
3 | CCC1=N[C@@]2(CC[C@@H]3CN(S(C)(=O)=O)C[C@@H]32)C(=O)N1CC(C)C | -16.48%
4 | COCCN1CC(=O)N2CC[C@@H](O)C[C@H]2C1=O | 111.7%
5 | Cc1nc2c(c(=O)n1C)CN(C(=O)C1CCCN(C3CCCC3)C1)C2 (configuration not stated) | -4.359%
6 | CCCNc1ncc(CN2C[C@H]3CC[C@@H]2CN(C2CCOCC2)C3)cn1 | 7.731%
7 | Cc1cccc(N2CCC3(CCCN3Cc3c(C)nn(C)c3C)CC2)n1 | 12.41%
8 | CC(C)N(C)Cc1cnc2n1CCN(C(=O)Cc1ccccn1)C2.O=C(O)C(F)(F)F.O=C(O)C(F)(F)F | 116.4%
9 | COCCn1ccc2c(cnc3nc(SC)nn32)c1=O | 167%
10 | CC[C@H]1CN(S(=O)(=O)c2ccc(OC)cc2)CC[C@H]1CC(=O)O | 6.997%
11 | O=C(C1CCCOC1)N1CCc2ccc(F)cc21 (configuration not stated) | -7.553%
12 | CC(C)(NC(=O)c1cnc(C(C)(C)C)s1)C(N)=O | -3.596%
13 | Cc1nc(CN2CCN(c3nc4c(s3)c(C)nn4C)CC2)cs1 | 119.2%
14 | COCCN1CCCC(CN(C)c2nc3c(s2)c(C)nn3C)C1 (configuration not stated) | -14.47%
15 | CN(C)C(=O)N1CC2(CCOCC2)c2cc(NS(=O)(=O)C3CC3)ccc21 | -3.56%
16 | O=C(c1ccc(OCC2CC2)cc1)N1CCOCC1c1ncon1 (configuration not stated) | -1.778%
17 | CCn1cnnc1C1CCN(C(=O)COCCc2ccccc2)CC1 | 1.598%
18 | Cc1cnn(CCC(=O)NS(=O)(=O)N2CCCc3ccccc32)c1 | 4.859%
19 | CC(c1ccc(Cl)cc1)N1CCN(CCS(N)(=O)=O)CC1 (configuration not stated) | -4.709%
20 | Cc1noc(C2CCN(Cc3cc(=O)n(C)c(=O)n3C)CC2)n1 | 2.603%
21 | Cc1cc(CN(C)C(=O)C2CCCN(C(N)=O)C2)no1 (configuration not stated) | 12.67%
22 | CN(C)CCN1CC[C@@H]2[C@@H]1CCN2C(=O)c1cccc(Cl)c1 | -16.88%
23 | O=C(NCC1CCCO1)c1nc2c(s1)CCCN2CC1CC1 (configuration not stated) | 97.2%
24 | Cc1cc(N2CCSCC2)ccc1NC(=O)N(CCO)C1CC1 | -6.894%
25 | Nc1cc(CCC2CN(Cc3ccc4cc[nH]c4c3)CCO2)ccn1 (configuration not stated) | 120%
26 | COCCN1CCC(NCc2ccc(Cl)cc2)C1 (configuration not stated) | 79.9%

Row | Structure (SMILES) | Percent Effect
27 | COCCN(C)CCN1CC2(CCN(C(=O)C3CCOC3)CC2)OC1=O (configuration not stated) | -2.366%
28 | CC(C)COC(=O)N1CC(=O)N(Cc2ccc(Cl)cc2)CC(O)C1 (configuration not stated) | 87.43%
29 | CCS(=O)(=O)N1CC[C@@H]2[C@H](COCC3CC3)CN(C)C(=O)[C@@H]2CC1 | 34.67%
30 | CN(Cc1nnc(-c2ccco2)o1)CC1CCCN1c1cccnn1 (configuration not stated) | 6.587%
31 | O=C1CCC2(CCCN(C(=O)c3cnccn3)CC2)N1 (configuration not stated) | -28.51%
32 | CCCc1cnc(C)nc1NCCc1nc(C)cc(=O)[nH]1 | 11.65%
33 | Cc1ccc(CNC(=O)C2CCCCN2C(=O)OC(C)(C)C)cn1 (configuration not stated) | 1.092%
34 | O=C(O)C(F)(F)F.O=C(c1cscn1)N1CCc2ncnc(-c3cccnc3)c2CC1 | 99.58%
35 | c1ccc(C(c2ccccc2)N2CCN(CCn3cncn3)CC2)cc1 | 0.8212%
36 | O=C1CC[C@H]2CN(Cc3ccc(Cl)s3)CC[C@H]2N1CCc1c[nH]cn1 | -29.01%
37 | Cc1nc2n(n1)CC(NCC(=O)NCCCOC(C)C)CC2 (configuration not stated) | -9.274%
38 | Cc1nc(CNC(=O)NC2CCN(c3ncccc3Cl)C2)no1 (configuration not stated) | -5.791%
39 | COc1ccnc(NCc2ccccc2Cn2cccn2)n1 | 13.47%
40 | COc1cc(C(C)=O)ccc1OCC(=O)N(CC(C)C#N)C1CC1 (configuration not stated) | -5.755%
41 | CN(c1ccc(C(N)=O)nn1)C1CCC1 | 4.967%
42 | C/C(=C\c1ccco1)CN(C)C(C)c1ccccn1 (configuration not stated) | 4.306%
43 | CC(C)c1nc(CN(C)C(=O)C2CC(=O)N(Cc3ccncc3)C2)cs1 (configuration not stated) | 6.051%
44 | Cl.Cl.Cl.c1cncc(CNc2ccc3nc(C4CCNCC4)nn3c2)c1 | -18.54%
45 | CCOc1cc(C(=O)NS(C)(=O)=O)cc(-c2ccccc2)c1OC | 4.998%
46 | O=C(CCN1C(=O)CCC1=O)Nc1ccc(Oc2ccc(Cl)cc2)nc1 | -10.42%
47 | O=C1NCc2ccc(NC(=O)C3CCCN3c3nccs3)cc21 (configuration not stated) | -9.996%
48 | Cn1ccnc1C(=O)N[C@@H]1CN(Cc2ccoc2)[C@@H]2CCCO[C@@H]21.O=C(O)C(F)(F)F | 105.8%
49 | CCCC(=O)N1CCN(CCN(C)C)c2nc(C)ccc2C1.O=C(O)C(F)(F)F.O=C(O)C(F)(F)F | -16.06%
50 | Cc1cnn(CCNCCCOc2ccc3c(c2)OCO3)c1 | 2.747%
51 | O=C(CCOCc1ccccc1)N1CCCC1c1noc(C2CC2)n1 (configuration not stated) | 14.67%
52 | O=C(NCc1ccccc1)NCc1nc(-c2ccncc2)n[nH]1 | 100.9%
